PubChem BioAssay AID504339 (National Center for Advancing Translational Sciences (NCATS), 2011)
In all, about 390,000 compounds went through this assay and about 17,000 (4.4%) were called active. Inconclusive results (about 8%) are left out. The call rests on the fitted dose curve; in most records, active means well fitted inhibition curve with a large enough effect; inconclusive means small, poorly fitted or top-dose-only effect; inactive means no such curve, though single readings can be large or run the other way. Only a selection was taken, and actives are over-represented in it overall.

Biological target: Lysine-specific demethylase 4A (Homo sapiens) (UniProt O75164)
Sequence (O75164 whole entry, looked up, the tested form may be a part): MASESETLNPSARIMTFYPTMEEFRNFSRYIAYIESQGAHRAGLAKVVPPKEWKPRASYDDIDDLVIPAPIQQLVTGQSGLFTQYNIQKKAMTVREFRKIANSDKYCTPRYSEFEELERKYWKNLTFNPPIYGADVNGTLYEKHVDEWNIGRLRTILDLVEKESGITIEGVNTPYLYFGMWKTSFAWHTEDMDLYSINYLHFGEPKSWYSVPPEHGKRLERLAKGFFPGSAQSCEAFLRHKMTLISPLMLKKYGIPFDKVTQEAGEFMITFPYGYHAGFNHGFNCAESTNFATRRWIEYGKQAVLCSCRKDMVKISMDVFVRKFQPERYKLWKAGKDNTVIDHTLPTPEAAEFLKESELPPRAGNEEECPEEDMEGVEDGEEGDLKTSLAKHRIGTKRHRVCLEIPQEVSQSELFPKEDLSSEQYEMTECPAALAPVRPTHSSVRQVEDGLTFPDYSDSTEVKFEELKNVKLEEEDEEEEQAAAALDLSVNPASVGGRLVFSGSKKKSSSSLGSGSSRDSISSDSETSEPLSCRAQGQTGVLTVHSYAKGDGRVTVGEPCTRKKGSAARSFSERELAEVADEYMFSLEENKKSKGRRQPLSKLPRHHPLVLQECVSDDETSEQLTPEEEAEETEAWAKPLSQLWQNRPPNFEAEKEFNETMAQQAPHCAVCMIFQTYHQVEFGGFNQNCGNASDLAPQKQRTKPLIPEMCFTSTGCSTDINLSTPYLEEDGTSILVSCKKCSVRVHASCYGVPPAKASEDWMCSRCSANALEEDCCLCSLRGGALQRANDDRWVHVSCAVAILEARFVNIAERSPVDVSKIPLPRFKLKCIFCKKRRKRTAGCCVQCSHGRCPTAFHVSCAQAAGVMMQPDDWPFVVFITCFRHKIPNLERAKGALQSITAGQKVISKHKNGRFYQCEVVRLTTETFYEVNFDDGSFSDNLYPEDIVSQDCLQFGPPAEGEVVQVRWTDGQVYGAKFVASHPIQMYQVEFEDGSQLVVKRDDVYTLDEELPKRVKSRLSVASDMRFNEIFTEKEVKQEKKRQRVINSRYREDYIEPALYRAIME
Assay: qHTS Assay for Inhibitors of JMJD2A-Tudor Domain; further: nearly all actives have a fitted effect of over 50% in size
Conditions: AlphaScreen JMJD2A-Tudor / H3K4me3 peptide binding; series mostly up to 114 µM
Potency means the concentration at half of the fitted maximal effect.

Potency, inactive:
Cn1c(Nc2ccccc2)cc(=O)n(C)c1=O
COc1ccc(NC(=O)CCCN2C(=O)CCn3nc(-c4cn(C)c5ccccc45)cc32)cc1OC
CSc1ccccc1-c1nnc(NC(=O)c2ccc3c(c2)OCCO3)o1
CCNC(=S)NNC(=O)C1CCN(Cc2ccccc2)CC1
CCOc1cccc(/C(O)=C2/C(=O)C(=O)N(CCOC)C2c2ccncc2)c1 (stereo not drawn)
O=C(Nc1ccc2c(c1)OCO2)c1cc(-c2cccc(Cl)c2)on1
Cc1nc(SCC(=O)NC2CCCC2)[nH]c(=O)c1C
COc1ccc(-c2onc(C)c2C)cc1S(=O)(=O)NCC1CCN(Cc2cccc(F)c2)CC1
COc1ccc(/C=C2/C(=O)OCc3cc(OC)c(OC)cc32)c(OC)c1
CCOC(=O)c1ccc(CN(Cc2ccccc2)S(=O)(=O)c2ccc(Cl)cc2)cc1
CCC1CCCCN1S(=O)(=O)c1ccc(NC(=O)c2cc(=O)c3ccccc3o2)cc1 (stereo not drawn)
CCCC(=O)Nc1cc(C(=O)NCc2ccc(OC)cc2)ccc1S(=O)(=O)c1ccc(Cl)cc1
CC(C)Cn1c(=O)c2ccccc2n2c(CCC(=O)N3CCN(c4cccc(Cl)c4)CC3)nnc12
Cc1cc(C)cc(C(=O)N2CCN=C2SCc2ccc([N+](=O)[O-])cc2)c1
COc1ccc(-c2cn3c(n2)sc2cc(C(=O)Nc4ccc(F)cc4)ccc23)cc1
CCc1nn(CC(=O)NCC(C)c2ccccc2)c(=O)c2cc3occc3n12 (stereo not drawn)
COc1ccc(N2C(=O)CSC23C(=O)N(Cc2cccc(F)c2)c2ccccc23)cc1Cl (stereo not drawn)
O=C(C1COc2ccccc2O1)N(Cc1cccnc1)c1nc2c(F)cc(F)cc2s1 (stereo not drawn)
CC(C(=O)O)n1cnc2sc3c(c2c1=O)CCCC3 (stereo not drawn)
O=C(CC1Oc2ccc(Cl)cc2NC1=O)NCc1ccccc1 (stereo not drawn)
Cc1cccc(N=Nc2c(O)[nH]c3ccc(F)cc23)c1
Cc1ccc(-n2ccc(=O)c(C(=O)O)n2)cc1
COc1ccccc1NC1=NC(c2ccc(Cl)cc2)N=C(N)N1 (stereo not drawn)
Cc1ccc(-c2nn3c(=O)cc(CN4CCN(S(=O)(=O)c5ccc(Cl)cc5)CC4)nc3s2)cc1
COc1cc(C(=O)N2CCN(c3ccc(Nc4ccc(C)cc4)nn3)CC2)cc(OC)c1OC
CC(Oc1ccccc1[N+](=O)[O-])C(=O)N/N=C/c1ccoc1 (stereo not drawn)
CCOc1ccccc1NC(=O)CN1CCCN(Cc2cccc(Cl)c2)S1(=O)=O
O=C(NCCCn1ccnc1)c1ccccc1F
Cc1cccc(NC(=O)Cn2c(=O)n(CCC(C)C)c(=O)c3cccnc32)c1
Cc1ccc(CN2COc3cc(C)c4c(oc(=O)c5ccccc54)c3C2)cc1
COc1ccc(C2Nc3ccccc3C(=O)N2c2ccc(F)cc2)cc1Cn1nnc2ccccc21 (stereo not drawn)
COc1ccc(C(=O)N(Cc2ccccc2)Cc2ccc(OC)c(COc3ccc(NC(C)=O)cc3)c2)c(O)c1
Cc1ccc(NC(=S)NCCc2ccc(Cl)cc2)c(C)c1
CCOc1ccc(-n2nc3ccc(NC(=O)c4ccc(OC)c(Cl)c4)cc3n2)cc1
COc1cc(NC(=O)c2nc3ccccc3nc2C)cc(OC)c1OC
CCOc1ccccc1CNC(=O)c1cnc2c(-c3ccc(OCC)c(OCC)c3)c(C)nn2c1C
Cc1cc(N2CCN(c3cccc(C(F)(F)F)c3)CC2)n2nc(-c3ccccc3)nc2n1
CCOc1ccc(NC(=O)c2cc(S(=O)(=O)N3CCCC3)c[nH]2)cc1
Cc1ccc(-c2nnc(SCC(=O)NCc3ccccc3)nc2-c2ccc(C)cc2)cc1
CCCCc1nnc(NC(=O)CSc2nc(C)cc(=O)[nH]2)s1
CCOC(=O)C1=C(CN2CCCCCC2)NC(=O)NC1c1cccc([N+](=O)[O-])c1 (stereo not drawn)
C=C1CCN(Cc2ccc(OC)cc2)S(=O)(=O)c2ccccc21
COc1ccccc1Nc1nc(N)nc(CSC(=S)N2CCOCC2)n1
CCn1c(SCC(=O)c2ccc(Cl)s2)nnc1-c1cccs1
CC(=O)N1CCc2cc(Br)cc(S(=O)(=O)CCC(=O)NCCc3ccc(Cl)cc3)c21
CCc1ccc(-n2nnc(-c3nc(-c4ccccc4)no3)c2C)cc1
Cc1ccc(Cn2c(CCCNC(=O)C3CCCCC3)nc3ccccc32)cc1
c1cnc(N2CCN(c3ccc4ccccc4n3)CC2)nc1
CCCCNC(=O)C1CCC(CNS(=O)(=O)c2ccc(NC(C)=O)cc2)CC1 (stereo not drawn)
Cc1cccc(C(=O)N2CCc3c([nH]c4ccccc34)C2CC(C)C)n1 (stereo not drawn)
CC(CN1CCOCC1)c1ccccc1 (stereo not drawn)
Cc1ccc(S(=O)(=O)NCCCn2ccnc2)cc1C(=O)NC(C)C
Cc1c(Cl)cccc1NC(=O)C1CCCN(c2ncnc3onc(C)c23)C1 (stereo not drawn)
COc1ccc(C(=O)NC(C)CCc2ccccc2)c(OC)c1 (stereo not drawn)
O=C(CN1C(=O)CCn2nc(-c3ccccc3)cc21)NCc1ccccc1
Cc1cc(C(F)(F)F)nc(SCC(=O)Nc2nccs2)n1
O=C(Oc1ccc(-c2nc(-c3ccccn3)no2)cc1)c1ccccc1
CCc1cccc(CC)c1NC(=O)Cn1c(=O)c(-c2cc(C)ccc2NC(C)=O)nc2ccccc21
COc1ccc(C(=O)Nc2ccc(-n3nncc3-c3ccccc3)cc2)cc1OC
CCOC(=O)c1c(S(=O)(=O)N2CCC(C(=O)NCc3ccccc3OC)CC2)c(C)n(C)c1C
Cc1c(CCNC(=O)c2ccc(C(F)(F)F)cc2)sc2nc(-c3ccc(F)cc3)nn12
O=C(c1ccco1)N(Cc1cccs1)c1ccc(O)cc1
Cc1ccccc1C(=O)Nc1ccccc1NC(=O)c1ccccc1C
Cn1c(=O)c2c(SCC(=O)NCC3CCCO3)nc(-c3ccccc3F)nc2n(C)c1=O (stereo not drawn)
COc1cc(C(CC(=O)NCCC(C)C)N2Cc3ccccc3C2=O)cc(OC)c1OC (stereo not drawn)
Cc1cccc(C)c1NC(=O)CCCSc1nnc(-c2ccco2)n1-c1ccccc1
C(=N/N1CCN(c2ccccc2)CC1)/c1cccs1
O=C(CC(c1cccs1)N1Cc2ccccc2C1=O)Nc1ccc(F)c(F)c1 (stereo not drawn)
Cc1ccc(-c2ccnc3[nH]n(-c4ccccc4)c(=O)c23)cc1
CCOc1cc(C2c3c(-c4ccc(Br)cc4)n[nH]c3C(=O)N2c2ccc(Cl)cc2)ccc1O (stereo not drawn)
CC(=O)N1CCCc2cc(S(=O)(=O)N3CCC(C(=O)NCc4ccc(F)cc4)CC3)ccc21
COc1ccc(NC(=O)C(=O)NCc2ccco2)cc1
CC(=O)N1CCc2c(sc(NC(=O)CCS(=O)(=O)c3ccccc3)c2C#N)C1
Cc1cc(=O)n(CC(=O)Nc2cccc([N+](=O)[O-])c2)c(-n2nc(C)cc2C)n1
Cc1ccc(OCC(=O)OCc2cc(=O)n3nc(C4CC4)sc3n2)cc1
Fc1ccc(CSc2nc(NCc3ccccc3)c3ccccc3n2)cc1
Cc1ccc(N2CC(C(=O)Nc3ccc(N(C)C)cc3)CC2=O)cc1Cl (stereo not drawn)
Cc1ccccc1OCC(=O)Nc1c(C(=O)Nc2ccccc2F)oc2ccccc12
Cc1nn(C(=O)c2c(F)cccc2F)c(C)c1S(=O)(=O)N1CCOCC1

Potency, active:
CN(C)c1ccc(/C=C/C(=O)c2ccc(C(C)(C)C)cc2)cc1[N+](=O)[O-] 11.2 µM
CN1/C(=C\C=C2\N=C(c3ccc(F)cc3)OC2=O)C(C)(C)c2ccccc21 56.2 µM
NNc1nc2c(Cl)cccc2s1 63.1 µM
Cc1cc(C)n(-c2nnc(N3CCN(c4ccccc4)CC3)nn2)n1 50.1 µM
Cc1cccc2nc(-c3ccc(Cl)s3)c(Nc3ccc4c(c3)OCCO4)n12 31.6 µM
Cc1ccc(C(C)C)cc1OCCN1CCCC1 79.4 µM
CC(C)n1cnc2c(NCc3ccccc3)cc(OCC3CCN(C)CC3)cc21 39.8 µM
COc1ccccc1-n1cn[nH]c1=S 25.1 µM
COCc1c(N)c(C)nc(Cl)c1C#N 11.2 µM
Oc1c(C(c2ccccn2)N2CCOCC2)ccc2cccnc12 (stereo not drawn) 17.8 µM
CCOC(=O)C1=C(c2ccc(OC)cc2)C(=O)c2ccccc2C1=O 39.8 µM
COc1cccc(CNCc2ccc3c(c2)OCO3)c1 1.78 µM
CCc1ccc(Nc2n[n+](-c3ccccc3)c(-c3cccc(Cl)c3Cl)s2)cc1 56.2 µM
COc1ccc(N2CCN(C(=O)C3CCN(S(=O)(=O)c4ccc(C)cc4)CC3)CC2)cc1 39.8 µM
CN(C)CCCn1c(SCc2ccc(Cl)cc2)nnc1-c1ccncc1 20 µM
O=C(CNCCC1=CCCCC1)Nc1ccccc1N1CCCCCC1 56.2 µM
O=[N+]([O-])c1ccccc1S(=O)(=O)Nc1cccc2cccnc12 56.2 µM
COC(=O)C1=C(C)N(c2ccc(Br)cc2)C(=O)/C1=C\c1ccco1 17.8 µM
CCOC(=O)C1Sc2[nH]c(=O)sc2C(c2ccc(Cl)cc2)C1C(=O)OCC (stereo not drawn) 50.1 µM
